Measurements reported in the supplement of paper PMC6555819.

Tests used:
Test in all cases: PBM binding z-score (relative to random genomic background probes); higher = stronger binding; sequences stand for … in GC…GCGATTGACAGCGTAGAATGAAGG
[1] = system: FXR:RXRa (NR concentration 270 nM, RXRa partner concentration 90 nM)
Procedure, shortened: (§1)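 Each nuclear receptor dimer, without ligand, was incubated for 1 h on custom Agilent 4×180K protein-binding microarrays. Binding was detected with antibodies against each partner (one per run), and scanned fluorescence was regression-normalized. The binding z-scores are referenced to random human genomic background probes.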

[2] = system: LXRa:RXRa (NR concentration 270 nM, RXRa partner concentration 90 nM)
Procedure, shortened: as §1

[3] = system: LXRa homodimer (NR concentration 270 nM)
Procedure, shortened: as §1

[4] = system: LXRb:RXRa (NR concentration 270 nM, RXRa partner concentration 90 nM)
Procedure, shortened: as §1

[5] = system: LXRb homodimer (NR concentration 270 nM)
Procedure, shortened: as §1

[6] = system: PPARa:RXRa (NR concentration 270 nM, RXRa partner concentration 90 nM)
Procedure, shortened: as §1

[7] = system: PPARg:RXRa (NR concentration 180 nM, RXRa partner concentration 90 nM)
Procedure, shortened: as §1

[8] = system: PPARg:RXRa 270nM:90nM, anti-RXR (NR concentration 270 nM, RXRa partner concentration 90 nM)
Procedure, shortened: as §1

[9] = system: PPARg:RXRa 30nM:10nM, anti-RXR (NR concentration 30 nM, RXRa partner concentration 10 nM)
Procedure, shortened: as §1

[10] = system: PPARg:RXRa 90nM:30nM, anti-RXR (NR concentration 90 nM, RXRa partner concentration 30 nM)
Procedure, shortened: as §1

[11] = system: PPARg:RXRa DBDmut IVT, anti-RXR (DBD mutation: RXRa K156A/R161A, NR concentration 270 nM, RXRa partner concentration 90 nM)
Procedure, shortened: as §1

[12] = system: PPARg:RXRa IVT, anti-PPARg (NR concentration 270 nM, RXRa partner concentration 90 nM)
Procedure, shortened: as §1

[13] = system: PPARg DBDmut:RXRa IVT, anti-PPARg (DBD mutation: PPARg1 K132A/R137A, NR concentration 270 nM, RXRa partner concentration 90 nM)
Procedure, shortened: as §1

[14] = system: PPARg DBDmut IVT, anti-PPARg (DBD mutation: PPARg1 K132A/R137A, NR concentration 270 nM)
Procedure, shortened: as §1

[15] = system: PPARg homodimer (NR concentration 180 nM)
Procedure, shortened: as §1

[16] = system: PXR:RXRa (NR concentration 270 nM, RXRa partner concentration 90 nM)
Procedure, shortened: as §1

[17] = system: PXR homodimer (NR concentration 270 nM)
Procedure, shortened: as §1

[18] = system: RARa:RXR (NR concentration 270 nM, RXRa partner concentration 90 nM)
Procedure, shortened: as §1

[19] = system: RARa homodimer (NR concentration 270 nM)
Procedure, shortened: as §1

[20] = system: RARb:RXRa (NR concentration 270 nM, RXRa partner concentration 90 nM)
Procedure, shortened: as §1

| Sequence | PBM binding z-score [1] | PBM binding z-score [2] | PBM binding z-score [3] | PBM binding z-score [4] | PBM binding z-score [5] | PBM binding z-score [6] | PBM binding z-score [7] | PBM binding z-score [8] | PBM binding z-score [9] | PBM binding z-score [10] | PBM binding z-score [11] | PBM binding z-score [12] | PBM binding z-score [13] | PBM binding z-score [14] | PBM binding z-score [15] | PBM binding z-score [16] | PBM binding z-score [17] | PBM binding z-score [18] | PBM binding z-score [19] | PBM binding z-score [20] |
| --- | --- | --- | --- | --- | --- | --- | --- | --- | --- | --- | --- | --- | --- | --- | --- | --- | --- | --- | --- | --- |
| TCTTGTAGATCAAAGGTTAAGAACGCCGAAGCCT | 2.02 | 2.28 | 0.21 | 2.16 | 0.138 | 4.96 | 8.19 | 7.86 | 7.43 | 8.26 | 2.38 | 3.76 | 0.351 | 0.234 | 1.19 | 2 | 0.16 | 2.42 | 0.244 | 1.86 |
| TCTCGGAGGACACGAAGGTCAGACCTTTCCAGAG | 1.6 | 1.26 | 0.373 | 1.41 | -0.66 | 2.19 | 0.782 | 1.53 | 2.38 | 2.04 | 1.65 | 0.996 | -0.713 | -0.138 | 1.39 | 2.12 | 0.898 | 2.4 | 0.387 | 3.59 |
| CCTCGGAGGACATAAGGTCAGAGCTGTCCGCTTT | 2.39 | 2.6 | 0.959 | 1.75 | -0.328 | 2.45 | 0.338 | 0.85 | -0.243 | 0.319 | 0.213 | 0.303 | -1 | -1.59 | 1.72 | 2.42 | -0.0342 | 3.08 | 0.792 | 3.4 |
| TCTCGGTGGACACGAAGGTCAGAGCTTTCCAGAG | 0.952 | 0.962 | 0.157 | 1.36 | -0.833 | 2.04 | 0.78 | 2.38 | 2.3 | 2.3 | 1 | 0.976 | -1.18 | -1.31 | 0.842 | 1.38 | -0.107 | 1.55 | -0.711 | 2.57 |
| ACAGACATGTGAGTGAAGGTAACTCAGCTGGACG | -0.28 | -0.449 | -0.659 | -0.669 | -0.436 | -0.3 | 0.817 | -0.286 | -0.111 | 0.163 | -0.459 | -0.467 | -0.0972 | -0.0853 | -0.419 | -0.554 | -0.383 | -0.531 | -0.221 | -0.157 |
| ACTATTAGTTGACTTAGGGCAACCGTTACGACGC | 0.212 | 0.547 | 0.268 | 0.434 | 0.514 | 0.372 | 0.776 | 0.417 | 0.154 | 0.461 | 0.596 | 0.527 | 1.12 | 0.546 | 0.51 | 0.554 | 0.502 | 0.863 | 0.271 | 0.949 |
| CTCGAAAGGTCGGTTGAGGTGCGTATACGGATAA | 2.39 | 1.39 | -0.235 | 1.24 | -0.239 | 2.3 | 0.2 | 0.942 | 0.258 | 0.457 | -0.22 | 0.354 | -0.47 | -0.617 | 0.786 | 1.84 | 0.0676 | 1.44 | -0.0377 | 2.92 |
| AATACAGGGTCATCATAGGCCAGAGTACGCACAG | 6.85 | 6.83 | 2.28 | 4.77 | 1.57 | 5.63 | 6.31 | 5.66 | 2.51 | 4.41 | 2.62 | 3.98 | 1.5 | 0.916 | 1.8 | 4.42 | 1.01 | 4.65 | 1.25 | 4.25 |
| AGTCAAAGTTCATTTAGGTAACGTAAGATATGCT | 6.47 | 6.25 | 6.58 | 4.2 | 3.14 | 4.58 |  | 6.05 | 2.98 | 5.09 | 0.638 | 3.21 | 1.36 | 1.51 | 2.39 | 5.45 | 8.27 | 3.63 | 1.4 | 4.66 |
| CGTCCAAGGTCCAAGGTCAGTGAAGAGATGACGG | 1.55 | 1.08 | 0.179 | 1.1 | -0.433 | 2.37 | 1.65 | 2.35 | 0.473 | 1.66 | -0.345 | 0.595 | -0.804 | -0.592 | 1.34 | 1.67 | 0.584 | 2.28 | 0.674 | 3.29 |
| AGTCATAGTTCATCTAGGTAACGTAAGATATGCT | 2.22 | 2.66 | 1.11 | 1.59 | 0.357 | 2.84 | 2.87 | 3.22 | 1.32 | 2.47 | 0.73 | 2.74 | 1.12 | 0.57 | 1.23 | 2.03 | 1.24 | 1.78 | 0.89 | 3.26 |
| CCTTACGGGTCACCCCAGGTTATAGCATCGGAGT | 5.74 | 6.63 | 1.25 | 4.43 | -0.027 | 5.01 | 4.23 | 4.51 | 1.22 | 3.1 | 1.58 | 3.6 | 0.299 | -0.0802 | 2.12 | 5.4 | 0.158 | 4.43 | 0.572 | 3.79 |
| CCTGGCAGGCCAATCTGGGTCACTCAAGGCTTGA | 0.937 | 0.927 | -0.703 | 0.276 | -1.26 | 2.69 | 1.37 | 2.06 | -0.284 | 1.22 | 3.55 | 4.78 | -0.588 | -0.975 | 0.0231 | 0.725 | -0.786 | 1.11 | -1.09 | 1.64 |
| CGAACAAGGTCAAGGACAGTGAATCTCCGCACGC | 7.13 | 5.06 | 0.53 | 3.78 | 0.377 | 5.74 | 5.98 | 5.82 | 2.42 | 4.59 | 4.85 | 4.49 | 1.31 | 0.251 | 2.38 | 3.97 | 0.628 | 4.74 | 0.971 | 5.2 |
